# Experimental data as given in PubChem BioAssay AID485270 (The Scripps Research Institute Molecular Screening Center, 2010).
# Out of some 330,000 compounds screened, about 5,800 (1.8%) were called active. The full list was thinned out, with actives kept by preference. A number with no mark means an inactive call. Cut-off read from the data, not from the text of the source: active = inhibition mostly above about 38% (no sharp cut-off); inactive = mostly below about 40%.
# Molecular target: Orexin/Hypocretin receptor type 1 (Homo sapiens) (UniProt O43613)
# Assay: antagonists of human orexin 1 receptor (OX1R) (AID 485270);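 note: 0% = agonist challenge alone and 100% = reference antagonist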
# Conditions: OX1R-expressing cells, FRET antagonist read-out; at 6.6 µM; hits give high values
# Sequence of Orexin/Hypocretin receptor type 1 (Homo sapiens) (O43613 whole entry, looked up): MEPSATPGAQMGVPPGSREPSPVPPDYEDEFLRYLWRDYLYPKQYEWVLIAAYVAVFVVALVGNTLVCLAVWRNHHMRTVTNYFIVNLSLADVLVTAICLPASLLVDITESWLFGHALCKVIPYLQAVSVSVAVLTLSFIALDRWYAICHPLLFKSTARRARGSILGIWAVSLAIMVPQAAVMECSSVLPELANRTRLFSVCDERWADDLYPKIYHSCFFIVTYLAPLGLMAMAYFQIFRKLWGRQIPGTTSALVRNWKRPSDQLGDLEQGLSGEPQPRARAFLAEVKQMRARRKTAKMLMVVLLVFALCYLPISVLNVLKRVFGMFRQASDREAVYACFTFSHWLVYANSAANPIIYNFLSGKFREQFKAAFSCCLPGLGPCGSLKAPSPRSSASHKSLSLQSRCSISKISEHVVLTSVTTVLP
row,SMILES,inhibition
1,CCCc1cc(=O)[nH]c(SCC(=O)Nc2ccc(C(=O)Nc3ccccc3OC)cc2)n1,14.2%
2,Cc1ccc(S(=O)(=O)NNC(=O)Nc2cccc3ccccc23)cc1,21.8%
3,CCCCC(=O)Nc1cc(C)c2c(=O)oc3ccccc3c2n1,1.27%
4,COc1ccc(C(=O)OCC(=O)c2ccc(C)c(S(=O)(=O)N3CCOCC3)c2)cc1OC,27.8%
5,CN(CC(=O)Nc1cccc2c1CCCC2)S(=O)(=O)c1ccc(Cl)cc1,3.84%
6,Cc1cccc(NS(=O)(=O)c2cccc(C(=O)NNC(=O)c3ccccc3O)c2)c1,29.7% (active)
7,COc1cccc(N=c2oc3c(C)ncc(CO)c3cc2C(N)=O)c1,84.6% (active)
8,Cc1ccnc(SCC(=O)Nc2cccc(S(=O)(=O)N3CCOCC3)c2)n1,5.6%
9,COc1cccc(C(=O)NNC(=O)c2cccc(F)c2)c1,-10.7%
10,COC(=O)N/N=C/c1cn(CCCOc2ccc(C)cc2)c2ccccc12,13.5%
11,COc1ccc(N2CCN(C(CNS(=O)(=O)c3ccc(C)cc3)c3ccccc3)CC2)cc1 (stereo unspecified),6.01%
12,CC(OC(=O)c1ccc([N+](=O)[O-])cc1)C(=O)NCC1CCCCC1 (stereo unspecified),18.2%
13,CC(C)(C)OC(=O)C[C@@H]1C/C=C\C[C@H](CC(=O)N[C@@H](CO)Cc2ccccc2)C(=O)N[C@H](Cc2ccccc2)COC1=O,4%
14,CN1CCN(C(=O)c2ccc(-c3ccc(Br)cc3)o2)CC1,8.86%
15,Nc1c(-c2ccc(F)cc2)cnc2ncnn12,7.26%
16,COc1ccc(C(=O)O/N=C(\N)c2ccccn2)cc1[N+](=O)[O-],28.6% (active)
17,CSCCC(NC(=O)c1ccc(=O)n(C)n1)c1nc2ccccc2[nH]1 (stereo unspecified),12.2%
18,CCCCOC(=O)CCCc1ccc([N+](=O)[O-])cc1[N+](=O)[O-],18.3%
19,Cn1cncc1C#Cc1c(-c2ccsc2)sc2ccccc12,10.4%
20,O=C(C1CCCO1)N1CCC(c2nc3ccccc3[nH]2)CC1 (stereo unspecified),-1.4%
21,O=C(N/N=C/c1ccc([N+](=O)[O-])cc1)C(=O)N1CCCC1,45.8% (active)
22,CC(=O)N1c2ccc(S(=O)(=O)N3CCCC(C(=O)Nc4cccc(Cl)c4)C3)cc2CC1C (stereo unspecified),2.16%
23,Cc1ccc(-c2noc(CSc3nnnn3-c3ccccc3)n2)cc1,5.93%
24,COc1cccc(CC(=O)OCC(=O)NCc2ccc3c(c2)OCO3)c1,4.94%
25,O=C(C[C@H]1C[C@H](C(=O)N2CCOCC2)[C@@]2(CCC3CCCC3)c3[nH]c4ccc(Cl)cc4c3CCN2C1=O)NCc1ccco1,14.4%
26,COc1ccccc1NC(=O)COC(=O)c1ccccc1SCC(=O)N1CCCC1,23.9%
